Rab9 promoter act: Rab9 promoter activation | hit rate 2.8% among 320,000 | Huh7 Rab9 promoter-luciferase reporter, luminescence, 24 h | Potency, µM (doses to about 9.22 µM), for inactives: at the highest dose activation, negative = inhibition, hits mostly activators | AID 485297; further: % of control where 0% means no effect; nearly all actives have a fitted effect of over 60% in size
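Steps: seed 1500 Huh7 Rab9-luc cells per well, rest 2 h at 37 °C; add compound in DMSO; incubate 24 h; add luciferase reagent, 10 min ambient; read luminescence.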
NPC1 promoter act: activates the NPC1 promoter | Huh7 NPC1 promoter luciferase reporter, 24 h | Potency, µM (series often up to 9.22 µM), without a hit: top-dose activation, hits mostly activators | hit rate 2.4% among 320,000 | AID 485313; further: % of control where 0% means no effect; nearly all actives have a fitted effect of over 60% in size
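Readout is luciferase luminescence, reflecting NPC1 promoter activation in stably transfected Huh7 cells after 24 h compound exposure at 37 °C in reduced-serum medium with 10% FBS.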
SMN2 splice up: increases expression of the SMN2 splice variant | HEK293 SMN2-luciferase splicing reporter, luminescence, 30-36 h | hit rate 2.8% among 210,000 | Potency, µM (highest dose often 46.1 µM), for the others: top-dose activity change, positive = activation, usual class: activators; further: % of control where 0% means no effect; nearly all actives have a fitted effect of over 55% in size
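qHTS luciferase splicing reporter: luminescence rises when SMN2 exon 7 is included in transfected HEK293 cells. Compound exposure lasted 30-36 h at 37C, with 4.5 mM final sodium butyrate as control, followed by a ONE-Glo read.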
FLuc modulator: inhibits or activates purified firefly luciferase, miR-21 counter-screen; purified FLuc, Km substrates, luminescence inhibition; Potency, µM (titrated, usually from 57.5 µM), for inactives: at the top dose activity change, negative = inhibition, hits mostly inhibitors; hit rate 6.9% among 360,000; AID 588342;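 further: plate controls were vehicle for no effect and reference inhibitor for full effect; nearly all actives have a fitted effect of over 55% in size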
Target sequence (P08659 whole entry, looked up): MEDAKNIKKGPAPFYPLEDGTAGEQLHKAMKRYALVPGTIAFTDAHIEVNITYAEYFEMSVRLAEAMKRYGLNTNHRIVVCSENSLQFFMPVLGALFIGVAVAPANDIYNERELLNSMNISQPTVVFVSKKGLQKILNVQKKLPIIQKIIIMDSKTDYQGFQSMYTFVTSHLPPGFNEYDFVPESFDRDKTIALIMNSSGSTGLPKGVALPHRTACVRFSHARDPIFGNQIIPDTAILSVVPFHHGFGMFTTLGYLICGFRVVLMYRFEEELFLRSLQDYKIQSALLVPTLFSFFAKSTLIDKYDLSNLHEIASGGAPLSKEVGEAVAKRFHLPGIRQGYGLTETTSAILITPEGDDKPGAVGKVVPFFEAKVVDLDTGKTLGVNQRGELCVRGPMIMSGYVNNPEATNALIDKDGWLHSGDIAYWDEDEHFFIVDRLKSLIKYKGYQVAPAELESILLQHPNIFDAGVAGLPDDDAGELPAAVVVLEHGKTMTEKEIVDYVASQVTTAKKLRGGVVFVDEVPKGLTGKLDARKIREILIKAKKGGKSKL
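Purified P. pyralis luciferase, 10 nM final, with Km-level 10 uM D-luciferin and 10 uM ATP in 50 mM Tris acetate pH 7.5, 10 mM Mg acetate, 0.01% Tween-20, 0.05% BSA; 6-point qHTS titration about 60 µM downward; luminescence read.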
Luc counter: counter-screen: inhibitors of Kinase-Glo firefly luciferase. Kinase-Glo luciferase, ATP luminescence, 8 min. Q27757. Potency, µM (titrated, usually from 38.3 µM), for inactives: at the highest dose activity change, negative = inhibition, usual class: inhibitors. AID 1379. hit rate 0.28% among 200,000; further: on the % scale 0 is the no-effect control and ±100 the full control effect; nearly all actives have a fitted effect of over 60% in size
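Recombinant Kinase-Glo luciferase, 10 uM ATP (linear range), luciferin; imidazole pH 7.2 / KCl / MgCl2 / Tween / BSA buffer; 8 min RT; luminescence.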
* marks the source's active call; other numbers are inactive results; ? = inconclusive; · = no result given; [ ] = dose if it differs, or a comment. Shown are actives, neighbours in structure and some others; about 7.3% of the full set was active somewhere. The call rests on the fitted dose curve; in most records, active means well fitted curve in the direction sought with a large enough effect; inconclusive means small, poorly fitted or top-dose-only effect, or another doubt; inactive means no such curve, though single readings can be large; an effect the other way counts as inactive or inconclusive. Potency means the concentration at half of the fitted maximal effect.

SMILES	Rab9 promoter act	NPC1 promoter act	SMN2 splice up	FLuc modulator	Luc counter
O=C(COc1ccc(Cl)cc1Cl)N/N=C/c1ccc[nH]1	-52.3%	-44.0%	·	13.5µM*	·
N#Cc1nc(Nc2cccc(Cl)c2)c2ncn(C3CCCC3)c2n1	1.0%	3.55µM*	·	1.35µM*	·
COc1ccc(/C(C#N)=C/c2ccccn2)cc1	1.41µM*	2µM*	·	4.78µM*	·
CCOC(=O)C(C)N1C(=O)S/C(=C/c2cc(C)n(-c3ccccn3)c2C)C1=O (configuration not stated)	2.24µM*	2.51µM*	29.3%	8.49µM*	-3.1%
Cc1ccc(CN(C(=O)c2ccccc2F)c2ccccn2)o1	·	·	·	-3.4%	·
N#Cc1c[nH]n2c(NC3CCCCC3)c(-c3ccc(F)cc3)nc12	·	·	·	-3.4%	·
C=CCCC(=O)Nc1nc(C)c(-c2csc(Nc3ccc(Cl)cc3Cl)n2)s1	-7.4%	1.5%	-18.2%	26.9µM*	-1.4%
CN(C)S(=O)(=O)c1ccc(NC(=O)c2cc3ccccc3o2)cc1	?	?	-0.4%	15.1µM*	-6.4%
Cc1ccccc1OCc1ccc(-c2nc(C#N)c(NCc3cccnc3)o2)o1	·	·	·	-17.0%	·
O=C(CCNS(=O)(=O)c1ccc2c(c1)CCN2C(=O)C1CC1)N1CCN(c2cccc(C(F)(F)F)c2)CC1	·	·	·	5.8%	·
Clc1ccc(CN2CCSCC2)cc1Cl	7.3%	-2.7%	·	-1.7%	·
C(/C=C/c1ccco1)=N/N1CCN(c2ccccc2)CC1	3.55µM*	1.58µM*	?	8.49µM*	-11.9%
O=C(Nc1ccc2[nH]c(=S)sc2c1)c1ccccc1	?	2.82µM*	11.2µM*	?	-0.4%
COC(=O)CSc1nc2cc(C)ccc2cc1C#N	1.41µM*	1.58µM*	17.8µM*	13.5µM*	1.1%
Cc1ccc(OCCn2cc(C(=O)C3CCCCC3)c3ccccc32)cc1	·	·	?	-3.0%	·
COc1ccc(Cl)cc1NC(=O)Cn1cnc2sc(C)c(S(=O)(=O)N3CCN(c4ccccc4OC)CC3)c2c1=O	·	·	-1.0%	6.1%	·
O=[N+]([O-])c1cc(/C=N/Nc2nc(N3CCCCC3)nc(N3CCCCC3)n2)ccc1O	0.9%	-2.5%	?	15.1µM*	-2.6%
COc1cc(C)nc(N2CCCC(C(=O)NC3CCC(C)CC3)C2)n1 (configuration not stated)	3.98µM*	3.16µM*	?	10.7µM*	2.6%
COc1ccc(/C=N/NC(=S)Nc2cccc(C(=O)O)c2)cc1	1.78µM*	2µM*	12.6µM*	1.69µM*	-0.2%
CCOc1ccc(CNC(=O)Cn2ncc3c(=O)oc4ccc(C)cc4c32)cc1	·	·	-4.9%	-6.2%	·
O=C(Nc1cc(F)ccc1F)C1COc2ccccc2C1 (configuration not stated)	·	·	·	-1.5%	·
O=C(CC(Nc1ccccc1)c1ccc(F)cc1)c1ccccc1 (configuration not stated)	4.4%	-0.7%	-2.3%	?	2.2%
Cc1ccc(OCc2cc(C(=O)N3CCN(C4CCCC4)CC3)no2)cc1C	28.2%	3.2%	·	?	·
Cc1ccc(-c2nc(SCC(=O)N3CCc4ccccc43)c3c(=O)n(C)c(=O)n(C)c3n2)cc1	·	·	·	2.4%	·
Cc1ccc(NCc2cccn2-c2nnc(N3CCC(C(=O)NCc4ccc(F)cc4)CC3)s2)cc1	·	·	-53.5%	-11.4%	·
SMILES	Rab9 promoter act	NPC1 promoter act	SMN2 splice up	FLuc modulator	Luc counter
Cc1cc(OCC(=O)Nc2cc(-c3nc4ccccc4[nH]3)ccc2C)ccc1Cl	·	·	-66.0%	-10.7%	·
Cc1ccc(NC(=O)c2ccc(OCC3CCCO3)cc2)cc1 (configuration not stated)	2.51µM*	2.24µM*	7.94µM*	6.01µM*	-0.8%
COc1ccc2[nH]c(C(=O)Nc3ccc(F)cc3Br)cc2c1	-2.7%	-29.3%	·	-12.1%	·
CS(=O)(=O)N(Cc1ccccc1)c1ccc(C(=O)Nc2cccc(Cl)c2)cc1	·	·	-11.4%	-9.4%	·
COc1ccc(NC(=O)Nc2nnc(CC(=O)Nc3ccccc3)s2)cc1	-7.9%	2.7%	·	4.3%	·
CC(=O)NC1=C(OS(=O)(=O)c2ccc(C)cc2)CN(C)C1=O	·	·	-15.1%[9.22 µM]	·	-8.1%[7.66 µM]
COc1cc2[nH]c(=O)n(C3CCCCC3)c(=O)c2cc1OC	-2.2%	0.3%	?	-2.6%	-7.7%
Cc1c(C(=O)N(C)C)sc2c1c(=O)n(-c1ccc(F)cc1)c(=O)n2Cc1ccccc1C#N	·	·	·	0.9%	·
O=C1/C(=C\c2ccncc2)CCc2ccccc21	-10.5%	-0.2%	·	9.53µM*	·
O=C(Nc1ccc(Cl)cc1)c1ccc2c(c1)N(Cc1ccccc1)CCS2	·	·	4.6%	3.0%	·
CC(=O)Oc1ccc(Cl)cc1/C=C/c1ccc2ccccc2n1	?	3.16µM*	14.1µM*	5.36µM*	-0.5%
C=CCNC(=O)/C(C#N)=C/c1ccc(SC)cc1	2.5%	-0.3%	0.4%	12µM*	-1.7%
O=c1cc(-c2cccc(F)c2)[nH]c2ccc(Cl)cc12	·	·	·	·	1.9%[39.9 µM]
O=C(NC1CC1)c1ccc(Cn2c(SCc3ccc(F)cc3)nc3cccnc32)cc1	·	·	·	1.69µM*	·
Cc1cc(C(=O)COC(=O)c2csc3c2CCCC3)c(C)n1C	10.4%	15.3%	-20.3%	12µM*	-1.2%
c1ccc(-n2cnc3cc(NCc4ccccn4)ccc32)cc1	?	?	·	15.1µM*	4.2%
Cc1cc(C)cc(NC(=O)Cn2nnc(-c3ccccc3F)n2)c1	·	·	·	-0.8%	·
CCc1c(C)nc2c(-c3ccccc3)c(-c3ccccc3)[nH]n2c1=O	1.2%	-2.5%	·	0.6%	·
O=C(Nc1ccsc1C(=O)NC1CCCCC1)c1ccc(F)cc1	-3.4%	-3.8%	-15.6%	-10.0%	-0.6%
CCC(C)(C)NC(=O)C1CCC(CNS(=O)(=O)c2ccc3c(c2)CC(C)N3C(C)=O)CC1 (configuration not stated)	·	·	·	-0.8%	·
CC(=O)N1CC[C@@H]2CC(=O)CC[C@@H]21	·	·	·	·	4.6%[39.9 µM]
O=C(O)c1ccc(/C=C2\CCCc3c2nc2ccccc2c3C(=O)O)cc1	0.0%	-40.6%	·	2.5%	·
Cc1nn(-c2ccc(N3CCCCC3)nn2)c(C)c1CCC(=O)Nc1ccccc1F	?	?	·	19µM*	·
CCOC(=O)c1ccc(N2Cc3ccccc3C2)cc1O	?	26.9%	·	8.49µM*	-1.1%
Cc1ccc(Nc2ncccc2C(=O)O)cc1C	?	?	19.1%	16.9µM*	-5.1%
CCc1nc2ccccc2[nH]1	5.7%	-1.3%	0.1%	0.1%	-3.2%
O=C(Nc1ccc2oc(-c3ccccc3)nc2c1)c1ccccc1F	2.51µM*	?	12.6µM*	?	1.6%

Screens: PubChem BioAssay, National Center for Advancing Translational Sciences (NCATS)
